STK33 inh = STK33 kinase inhibitors, primary screen, biochemical, luminescence, ADP-Glo, MBP substrate | inhibition, % at 12.5 µM | Serine/threonine-protein kinase 33 (Homo sapiens), Q9BYT3 | 27,000 compounds, 0.44% hits; in the data active means inhibition above about 20%
Target sequence (Q9BYT3 whole entry, looked up): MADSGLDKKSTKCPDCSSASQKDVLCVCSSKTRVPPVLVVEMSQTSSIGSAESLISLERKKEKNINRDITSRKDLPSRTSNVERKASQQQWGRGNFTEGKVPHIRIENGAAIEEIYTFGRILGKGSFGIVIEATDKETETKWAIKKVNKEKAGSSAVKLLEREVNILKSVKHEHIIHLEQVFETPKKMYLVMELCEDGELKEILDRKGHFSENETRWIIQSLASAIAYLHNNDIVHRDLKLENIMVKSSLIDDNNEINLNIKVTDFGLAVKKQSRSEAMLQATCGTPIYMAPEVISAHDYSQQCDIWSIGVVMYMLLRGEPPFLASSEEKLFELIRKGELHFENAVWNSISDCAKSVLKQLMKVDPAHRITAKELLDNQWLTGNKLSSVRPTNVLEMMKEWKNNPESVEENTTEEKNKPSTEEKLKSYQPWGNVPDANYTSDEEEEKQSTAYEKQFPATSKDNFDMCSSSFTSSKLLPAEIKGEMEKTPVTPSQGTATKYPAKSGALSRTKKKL
MITF inhib = inhibitors of MITF, primary screen, MITF inhibitor project, cell-based, luminescence; inhibition, % (test concentration not listed); TRPM1 promoter luciferase, 24 h; 37,000 compounds, 0.28% hits; in the data active means inhibition above about 85%;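 further: human melanocyte line stably carrying TRPM1 promoter luciferase reporter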
mut p53 react = mutant p53 pathway re-activators, primary screen, cell-based, SW480, luciferase, single point, HTS | 28,000 compounds, 1.5% hits | activation, % at 9.98 µM | SW480 PUMA-promoter luciferase, p53 mutant reactivation | AID 624151, 2012; in the data active means activation above about 52%
NOMO-1 viab = NOMO-1 AML cell viability reduction, primary screen, STK33 inhibitor project, CellTiter-Glo luminescence. AID 2330, 2010. 37,000 compounds, 7.5% hits. NOMO-1 AML viability, 72 h. inhibition, % (concentration not given with the values); in the data active means inhibition above about 80%
* hit, by the source's call; ? = inconclusive; . = no result given. Many of the other results were omitted from the sample, so hits are more common in it than they were.

SMILES	STK33 inh	MITF inhib	mut p53 react	NOMO-1 viab
COc1ccc(-c2nc3ccccc3s2)cc1NC(=O)COc1cccc(C)c1	4.3	14.3	66.1*	6.7
COc1ccc(Br)cc1C(Nc1ccccn1)c1cc(Cl)c2cccnc2c1O (configuration not stated)	6.9	51.1	-73.2	114.3*
C[C@@H]1CN([C@@H](C)CO)C(=O)c2cccc(NC(=O)Nc3ccccc3)c2O[C@H]1CN(C)CC1CCCCC1	.	29.6	.	93.1*
Cc1oc(-c2cc(Cl)cc(Cl)c2)cc1C(=O)NCc1ccco1	-1.5	-4.5	-20.8	21.0
C[C@H]1CN([C@@H](C)CO)C(=O)Cc2cc(NC(=O)C3CCCCC3)ccc2O[C@@H]1CN(C)Cc1ccc(-c2ccccc2)cc1	0.0	18.2	.	54.7
CCN(CC(=O)Nc1ccc(F)c(Cl)c1)S(=O)(=O)c1ccc2ccccc2c1	-2.0	3.9	0.2	4.9
CC(=O)c1ccc(NC(=O)CSc2nccn2C)cc1	-2.0	.	92.6*	.
CCc1cc(-c2n[nH]c(C)c2-c2nc(C)cs2)c(O)cc1OCc1ccc([N+](=O)[O-])cc1	0.8	57.7	-21.7	109.2*
COc1ccc(NC(=O)CSc2nc3ccccc3o2)c([N+](=O)[O-])c1	-0.6	.	69.1*	.
N#Cc1c(-c2ccccc2Cl)cc(C2CC2)nc1N	.	5.1	.	3.0
COc1ccc(C)cc1S(=O)(=O)NCCO	0.8	-7.0	-2.6	19.9
COc1ccc(NC(=O)Nc2ccc3c(c2)CC(=O)N([C@H](C)CO)C[C@@H](C)[C@@H](CN(C)Cc2ccc(-c4ccccc4)cc2)O3)cc1	.	3.9	.	111.6*
CN(C)CCNc1nc2c(c(=O)n(C)c(=O)n2C)n1Cc1ccccc1F	-3.6	-10.3	-8.6	14.6
COc1ccc2nc(SCC(=O)Nc3cccc([N+](=O)[O-])c3)[nH]c2c1	?	-4.9	2.1	23.7
O=c1c(-c2ccc(O)cc2)coc2cc(OC3OC(CO)C(O)C(O)C3O)cc(O)c12 (configuration not stated)	1.7	-8.9	89.7*	38.4
O=C(CSc1ncnc2sc3c(c12)CCCC3)Nc1cccc(F)c1	1.0	-24.0	13.4	31.2
O=C(NCc1ccccc1)c1nc2ncccn2n1	.	5.8	.	2.9
C[C@@H]1CN([C@@H](C)CO)C(=O)c2cc(NC(=O)Nc3ccc(F)cc3)ccc2O[C@@H]1CN(C)S(=O)(=O)c1cccs1	0.8	-10.0	7.3	14.5
O=c1cc(O)c2sc3nc(-c4cccnc4)c4c(c3c2[nH]1)CCCC4	.	-1.0	.	106.0*
C[C@@H]1CCCCO[C@H](CN(C)Cc2ccc(C(F)(F)F)cc2)[C@@H](C)CN([C@H](C)CO)C(=O)c2cc(NS(=O)(=O)c3ccc(Cl)cc3)ccc2O1	2.1	14.4	.	81.5*
COc1cc2c(cc1NC(=O)CSc1ccccn1)oc1ccccc12	-1.3	-38.2	37.6	50.8
Cc1cc2nc(Nc3nc4ccccc4c(=O)[nH]3)nc(C)c2cc1C	-1.4	-9.8	30.0	126.8*
Cc1ccc(S(=O)(=O)Nc2ccc3c(c2)CC(=O)N([C@H](C)CO)C[C@@H](C)[C@H](CN(C)CC2CC2)O3)cc1	.	-7.2	.	12.1
CCc1c(C)nc(Nc2nc(C)c3ccc(OC)cc3n2)[nH]c1=O	0.8	-48.5	?	41.6
Cc1nc(CSc2ncnc3sc4c(c23)CCCCC4)cs1	6.3	-15.2	10.5	2.8
SMILES	STK33 inh	MITF inhib	mut p53 react	NOMO-1 viab
O=C(CSc1nc2sc3c(c2c(=O)n1Cc1ccco1)CCC3)c1cc(Cl)sc1Cl	1.5	2.2	4.1	57.8
COc1cc([C@@H]2c3cc4c(cc3[C@@H](O[C@@H]3O[C@@H]5CO[C@@H](C)O[C@H]5[C@H](O)[C@H]3O)[C@H]3COC(=O)[C@H]23)OCO4)cc(OC)c1O	-1.4	37.6	-62.0	117.5*
C[C@@H]1CCCCO[C@H](CN(C)CC2CCCCC2)[C@@H](C)CN([C@H](C)CO)C(=O)c2cc(NC(=O)Nc3cccc4ccccc34)ccc2O1	4.1	0.7	.	128.2*
CC1(C)Cc2c(sc3c2c(=O)n(Cc2ccccc2)c2nnc(SCC(=O)c4ccc(Br)cc4)n32)CO1	-4.8	1.2	-6.7	44.1
CCN(CC(=O)Nc1ccccc1SC)S(=O)(=O)c1ccc2ccccc2c1	4.9	-7.7	-2.6	9.2
COc1ccccc1/C=C/C(=O)N1CCCC(c2ccccc2)C1 (configuration not stated)	.	.	101.4*	.
C[C@@H]1CN([C@H](C)CO)C(=O)c2cccc(NC(=O)Nc3ccccc3)c2O[C@H]1CN(C)Cc1ccc(Cl)c(Cl)c1	.	16.6	.	106.4*
CCc1oc2ccccc2c1C(=O)c1ccc(OC(C)=O)cc1	.	32.2	.	136.5*
N#Cc1cc2c(nc1SCC(=O)Nc1ccccc1C(F)(F)F)CCC2	1.7	-96.7	111.3*	-3.8
C[C@@H]1CN([C@H](C)CO)C(=O)c2cccc(NC(=O)Nc3ccc(C(F)(F)F)cc3)c2O[C@@H]1CN(C)S(=O)(=O)c1cccs1	.	24.3	-10.5	100.9*
CCc1cc(-c2n[nH]c(C(=O)O)c2-c2nc(C)cs2)c(O)cc1O	-3.8	3.2	-22.8	7.8
COc1ccc(NC(=O)C(C)Oc2ccccc2)c([N+](=O)[O-])c1 (configuration not stated)	7.2	-84.3	86.2*	22.9
O=c1cc(-c2ccccc2)nc2cc(-c3ccccc3)[nH]n12	10.0	-25.9	.	106.9*
C[C@@H]1CN([C@@H](C)CO)C(=O)c2cccc(NC(=O)Nc3ccccc3)c2O[C@@H]1CN(C)Cc1ccc(Cl)c(Cl)c1	.	-12.7	.	116.1*
COc1ccc(-n2nc3cc(C)c(NC(=O)COc4ccccc4)cc3n2)cc1	1.1	-0.2	21.3	8.3
CCc1nnc2sc(-c3ccc(N)cc3)nn12	.	5.4	.	15.6
COc1ccc(S(=O)(=O)Nc2ccc3c(c2)C(=O)N([C@@H](C)CO)C[C@H](C)[C@H](CN(C)Cc2ccc(C(=O)Nc4ccccc4N)cc2)O3)cc1	.	11.2	.	108.8*
C[C@H](CO)N1C[C@H](C)[C@@H](CN(C)S(=O)(=O)c2cccs2)Oc2c(NC(=O)Nc3ccc(C(F)(F)F)cc3)cccc2C1=O	.	18.7	-11.2	45.2
COC(=O)c1ccc(NC(=O)CSc2nc(-c3cccs3)cc(=O)[nH]2)cc1	-1.4	6.7	4.2	-17.1
Cc1sc2ncnc(SCC(=O)C(C)(C)C)c2c1C	-2.2	4.3	59.9*	29.2
CCCn1c2ccccc2c2nnc(SCC(=O)O)nc21	-1.3	5.9	-3.5	9.2

Compound activity deposited in PubChem by Broad Institute.
